TRb-SRC2 inh – inhibitors of human thyroid hormone receptor beta-SRC2 interaction; P10828; TRbeta-SRC2 peptide binding, fluorescence polarization; receptor liganded with 1 µM T3; Potency, µM (highest dose often 106 µM), for inactives: top-dose activity change, negative = inhibition, usual class: inhibitors; 280,000 compounds, 0.065% hits; AID 1469;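 also: plate controls were bound peptide for no effect and peptide without receptor for full effect; nearly all actives have a fitted effect of over 50% in size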
Target sequence (P10828 whole entry, looked up): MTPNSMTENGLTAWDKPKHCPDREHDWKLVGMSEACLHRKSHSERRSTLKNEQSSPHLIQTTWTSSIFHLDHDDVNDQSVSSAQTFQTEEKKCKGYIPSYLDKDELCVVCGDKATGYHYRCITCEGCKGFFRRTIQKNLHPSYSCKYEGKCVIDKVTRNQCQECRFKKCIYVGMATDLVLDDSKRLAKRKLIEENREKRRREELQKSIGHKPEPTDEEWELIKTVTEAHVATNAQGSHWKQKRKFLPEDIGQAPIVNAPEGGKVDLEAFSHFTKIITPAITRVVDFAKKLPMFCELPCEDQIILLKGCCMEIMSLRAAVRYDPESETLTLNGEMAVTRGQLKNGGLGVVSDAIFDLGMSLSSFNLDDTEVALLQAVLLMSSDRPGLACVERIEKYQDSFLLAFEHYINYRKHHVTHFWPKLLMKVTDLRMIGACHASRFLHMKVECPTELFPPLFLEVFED
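Decrease in fluorescence polarization of 20 nM Texas Red SRC2 coactivator peptide flagged inhibition of its binding to 0.6 uM TRb LBD; 1 uM T3 included, incubation 5 hr, ex 555/em 632 nm.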
GoLoco inh red – blocks human Gai1 binding to RGS12 GoLoco peptide, red readout; P63096; Gai1:RGS12 GoLoco peptide FP, rhodamine, 10 min; Potency, µM (top dose mostly 61.6 µM), for inactives: top-dose activity, negative = inhibition, actives largely listed as inhibitors; AID 880; 230,000 compounds, 0.44% hits; active = well fitted inhibition curve with a large enough effect, not every such curve was filed as active; inactive = no such curve, though single readings can be large or run the other way; also: nearly all actives have a fitted effect of over 30% in size
Tau ThT inhib – tau fibrillization inhibition (ThT binding); P10636; recombinant tau K18 P301L, heparin-induced fibrillization, ThT fluorescence; Potency, µM (highest dose often 57.4 µM), for inactives: at the top dose activity, negative = inhibition, hits mostly inhibitors; 270,000 compounds, 2.1% hits; AID 1460; also: nearly all actives have a fitted effect of over 55% in size
Target sequence (P10636 561-689 P618L limits assumed): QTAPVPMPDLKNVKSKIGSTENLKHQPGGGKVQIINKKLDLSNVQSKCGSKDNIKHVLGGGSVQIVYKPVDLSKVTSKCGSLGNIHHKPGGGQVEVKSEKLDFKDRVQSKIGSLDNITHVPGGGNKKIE
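In this qHTS, human K18 P301L tau is incubated with compound and heparin for 6 hr at 37 C, and Thioflavin T fluorescence then reports fibril load.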
Tau fluor counter – counter-screen for tau fibril formation inhibitors; Potency, µM (highest dose often 57.7 µM), without a hit: at the highest dose activity change, negative = decrease; AID 1463; 280,000 compounds, 0.93% hits; tau K18 P301L (four-repeat tau fragment) Alexa594 fluorescence, heparin fibrillization; also: nearly all actives have a fitted effect of over 55% in size
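Human K18 P301L tau (15 uM unlabeled plus 0.24 uM Alexa 594-labeled, final) in 100 mM sodium acetate pH 7 was mixed with compound and 20 uM heparin and incubated 6 hr at 37 C.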
TexasRed fluor – alters Texas Red total fluorescence, flagging assay interference | TRb/SRC2 Texas Red total fluorescence interference | Potency, µM (highest dose often 106 µM), for the others: at the highest dose fluorescence change, negative = quenching | 280,000 compounds, 0.29% hits; active = well fitted curve in either direction with a large enough effect; inconclusive = small, poorly fitted or top-dose-only effect
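Flags fluorescent or light-absorbing compounds by total fluorescence, S + 2P, at 555 nm excitation and 632 nm emission. Mixture: 20 nM Texas Red SRC2 peptide, 0.6 uM human TRb LBD, 1 uM T3, 5% DMSO; compound exposure 5 h at ambient temperature.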
Tau fibril FP – blocks human tau fibril formation measured by polarization; P10636; K18 P301L tau heparin fibrillization, Alexa594 FP, 6 h; 280,000 compounds, 0.39% hits; Potency, µM (highest dose often 57.7 µM), for the others: at the highest dose activity, negative = inhibition, hits mostly inhibitors; also: nearly all actives have a fitted effect of over 55% in size
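Steps: dispense K18 P301L tau (15 uM plus 0.24 uM Alexa 594 tracer, final) in pH 7 sodium acetate; add compound; add heparin (20 uM final); incubate 6 hr, 37 C; add ThT (30 uM final); after 1 hr ambient, read FP.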
The depositor's hits bear a star; ? = inconclusive; . = not tested or not shown; ! = repeats disagree; [ ] = dose if it differs, or a comment. In the library only some 3.2% were active in any assay of this set; here they are far more common. Unless noted, calls follow the shape of the dose curve; as a rule, active = well fitted curve in the direction sought with a large enough effect; inconclusive = small, poorly fitted or top-dose-only effect, or another doubt; inactive = no such curve, though single readings can be large; an effect the other way counts as inactive or inconclusive. Unless noted, % is scaled to controls: 0 for no effect and ±100 for the full control effect; potency is read from the fitted curve at half-maximal effect.

SMILES | TRb-SRC2 inh | GoLoco inh red | Tau ThT inhib | Tau fluor counter | TexasRed fluor | Tau fibril FP
Cc1nc(NC(=O)c2ccccc2)sc1-c1csc(Nc2cccc(F)c2)n1 | -7% | -2% | 7.9µM* | 11µM*[quencher] | -3% | ?
CCOC(=O)c1ccc(Nc2c(OCC)c(=O)c2=O)cc1 | -8% | 5% | . | 18µM*[quencher] | -3% | -5%
CCOC(=O)c1ccc(NC(=O)Cn2cc(C(=O)c3cccs3)c3ccccc32)cc1 | 2% | . | -11% | ? | 1% | 16µM*
Cc1ccc(Nc2c([N+](=O)[O-])ccc3c2=NC2(CCCCC2)N=3)cc1 | -11% | -47% | 16µM* | ? | -3% | -11%
CC(Nc1cccc2ccccc12)C(=O)N/N=C/c1ccc([N+](=O)[O-])cc1 (stereo not drawn) | -17% | 0% | ? | 7.9µM*[quencher] | 0% | ?
CCn1c2ccccc2c2cc(/C=N/NC(=O)c3cc(O)cc(O)c3)ccc21 | 5% | 1% | -5% | -5% | -2% | -2%
Cc1cccc(-c2nc(Nc3ccc(N4CCOCC4)cc3)c3ccccc3n2)c1 | 1% | 0% | ? | 11µM*[quencher] | -10% | ?
O=S(=O)(c1ccc(Br)cc1)N1CCN(S(=O)(=O)c2ccc(Br)cc2)CC1 | . | 5%[14.2 µM] | . | . | . | .
CN(C)c1ccc(C(=C2C=CC(=[N+](C)C)C=C2)c2c(O)c(S(=O)(=O)O)cc3cc(S(=O)(=O)O)ccc23)cc1 | . | 4%[14.2 µM] | . | . | . | .
Cc1cccc(C)c1Nc1c(-c2ccc(O)cc2)nc2sccn12 | 1% | . | ? | ? | 3% | 11%
COc1cc(C(=O)O/N=C2/C=C(C)C(=O)C=C2C)cc(OC)c1OC | 3% | -12% | ? | -5% | -24% | -2%
O=C1SC(Cc2ccccc2)C(=O)N1c1ccccc1 (stereo not drawn) | -9% | 1% | -8% | -6% | -5% | 1%
Nc1cc2nc3ccccc3oc-2cc1=O | -11% | 23% | 7.1µM* | ? | 8% | 11µM*
O=C(O)c1ccccc1CN1CCC[C@@H](C(=O)O)C1 | . | 7%[14.2 µM] | . | . | . | .
COc1ccc(-c2nc(-c3ccccc3)c(-c3ccc(O)cc3)[nH]2)cc1 | 4% | . | ? | 14µM*[quencher] | -4% | ?
Cc1[nH]c2ccccc2c1/C=N/NC(=O)c1cc(C(C)(C)C)[nH]n1 | -1% | 2% | . | ? | -5% | ?
N[C@@H](Cc1c[nH]c2ccc(O)cc12)C(=O)O | 3% | -5% | 28µM* | ? | -1% | ?
N#CCCn1nc(-c2ccccc2)cc1Nc1ccccc1NC(=O)C(F)(F)F | -9% | -5% | -4% | -23% | 0% | 1%
CCOC(=O)c1c(C)oc2ccc(N(C(=O)Oc3ccccc3)S(=O)(=O)c3ccccc3)cc12 | -1% | . | -1% | -20% | 5% | -6%
CC(C)c1ccc2[nH]c(O)c(N=NC(=S)NCCc3ccccc3)c2c1 | -1% | . | ? | ? | 1% | -15%
CCOC(=O)N1CCC2(CC1)C(C#N)=C(N)Oc1c2c(C)nn1-c1cccc(Cl)c1 | 1% | 17% | 22µM* | ? | -1% | -12%
Cc1ccc(C2CC(=O)Oc3ccc(O)cc32)cc1 (stereo not drawn) | -6%[201 µM] | -1%[88.7 µM] | -14%[126 µM] | -15%[126 µM] | -1%[201 µM] | 4%[126 µM]
O=C(Oc1ccc(Br)cc1C(=S)N1CCCCC1)c1cc([N+](=O)[O-])cc([N+](=O)[O-])c1 | -13% | 1% | ? | 22µM*[quencher] | -3% | -1%
COc1c(OC(C)=O)ccc(/C=C/c2ccc3cccc(OC)c3n2)c1[N+](=O)[O-] | -12% | -3% | 8.9µM* | ? | -13% | -1%
Cc1[nH]c(/C=C2/C(=O)Nc3ccc(S(=O)(=O)Cc4c(Cl)cccc4Cl)cc32)c(C)c1C(=O)N1CCCC1CN1CCCC1 (stereo not drawn) | 13% | . | . | . | -10% | .
SMILES | TRb-SRC2 inh | GoLoco inh red | Tau ThT inhib | Tau fluor counter | TexasRed fluor | Tau fibril FP
Cn1c(=O)c2c(nc(N/N=C/c3ccc(OC(=O)c4ccco4)cc3)n2Cc2ccccc2Cl)n(C)c1=O | 0% | 4% | ? | 7.9µM*[quencher] | -1% | 10%
O=C1NN(c2ccccc2)C(=O)/C1=C/c1ccc(-c2ccc(Cl)c(C(=O)O)c2)o1 | 5% | -10% | 7.1µM* | ? | 0% | -9%
Cc1ccc(NS(=O)(=O)c2ccc3nc(-c4ccccc4)[nH]c3c2)c(Cl)c1 | 4% | . | 12% | ? | 0% | 14µM*
CCc1nc2c(cnn2-c2ccc(Cl)cc2)c(=O)n1-c1ccc(OC)c(Cl)c1 | 3% | . | -8% | -14% | 1% | -14%
CCN1c2ccccc2-c2nc(SCC(=O)Nc3cccc(C(F)(F)F)c3)ncc2S1(=O)=O | -5% | . | 13% | ? | -2% | 28µM*
O=C(O)COc1ccc2ccccc2c1 | -1% | . | . | . | -1% | .
CSc1nncc(/C(C)=N\Nc2cccc(C)c2)n1 | -23% | -31% | ? | -11% | 0% | -8%
Cc1nnc(N/N=C\c2ccc(-c3ccccc3[N+](=O)[O-])o2)n1N | -2% | -1% | 10µM* | ? | -2% | ?
COc1ccc(NCc2cc3cc4c(cc3n(CC(=O)Nc3ccc(C)cc3)c2=O)OCO4)cc1 | -2% | . | -22% | 22µM*[quencher] | -2% | ?
Cc1nc(N)sc1-c1csc(Nc2ncccn2)n1 | 7% | 7% | 4µM* | -29% | ? | 3%
COc1ccccc1Nc1cc(C(=O)NCCCN(C)c2ccccc2)c2ccccc2n1 | -4% | . | -12% | ? | -11% | 10%
COC(=O)c1ccc2nc(C)cc(Nc3ccc(N(C)C)cc3)c2c1 | 4% | -6% | ? | ? | -5% | -2%
CCC(=O)Nc1ccc(/C=C(\C(C)=O)C(=O)c2ccccc2)cc1 | 5% | -3% | -20% | -5% | -6% | 3%
CC(C)c1ccc(C2Sc3ccccc3NC3=C2C(=O)c2ccccc23)cc1 (stereo not drawn) | 12% | . | ? | ? | -5% | ?
Cc1ccc(Sc2cc(NCCCO)c([N+](=O)[O-])c3nonc23)cc1 | 2% | -11% | . | -31% | -3% | -16%
Cc1ccc(NC(=O)Cn2c(=O)n(Cc3ccc4c(c3)OCO4)c(=O)c3oc4ccccc4c32)cc1C | -1% | . | ? | -6% | -3% | ?
COC1CC(O[C@H]2/C(C)=C/CC3CC(C[C@]4(CCC(C)C(C5CCCCC5)O4)O3)OC(=O)[C@H]3C=C(C)/C(=N/O)C4OC/C(=C\C=C\[C@@H]2C)[C@@]43O)OC(C)C1O (stereo partly drawn) | -4% | -6% | -8% | -13% | 0% | 1%
O=C(CCSCc1cccc(Cl)c1)NCc1ccc(F)cc1Cl | -3% | . | -14% | -23% | -2% | 2%
C=CSc1sc(Cl)c(N2CCOCC2)c1[N+](=O)[O-] | -1% | 11% | 14µM* | ? | -15% | -6%
O=c1c(O)c(-c2ccc(O[C@@H]3O[C@H](CO)[C@@H](O)[C@H](O)[C@H]3O)c(O)c2)oc2cc(O)cc(O)c12 | 4% | . | . | . | -12% | .

Assay outcomes (PubChem BioAssay)
